High-throughput results as filed in PubChem.
An excerpt weighted towards active compounds, which were near 2.1% of everything screened.
aSyn yeast inh – qHTS of alpha-syn Inhibitors; Yeast expressing alpha-synuclein, growth rescue, BacTiter-Glo, 24 h; Potency, µM (titrated, usually from 46.1 µM), most hits filed as activators; 370,000 compounds, 0.14% hits; AID 652106, 2013; note: nearly all actives have a fitted effect of over 65% in size
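Rescue of yeast growth: cells expressing toxic alpha-synuclein, induced in galactose at OD600 0.02, incubated with compound 24 h at 30 C. ATP luminescence quantified growth; inhibitors of toxicity appear as activators.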
TDP-43 yeast inh – qHTS of TDP-43 Inhibitors | TDP-43 expressing yeast growth rescue, BacTiter-Glo, 24 h | Potency, µM (series often up to 46.1 µM), actives largely listed as activators | 410,000 compounds, 1.8% hits | AID 652104, 2013; note: nearly all actives have a fitted effect of over 50% in size
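In this qHTS, compounds that restore growth of yeast expressing TDP-43 appear as activators. Cells (OD600=0.02, galactose medium, raffinose-pregrown) are incubated with compound 24 hr at 30 deg C and growth is quantified by BacTiter-Glo.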
FUS yeast rescue – qHTS for Suppressors of FUS Proteinopathy: Primary screen using FUS-linked yeast assay. S. cerevisiae FUS-expressing, growth rescue, OD600, 24 h. Potency, µM (highest dose often 76.6 µM), usual class: activators. 390,000 compounds, 0.24% hits. AID 1347120, 2019; note: nearly all actives have a fitted effect of over 55% in size
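Restored growth of FUS-toxic S. cerevisiae, read as 600 nm absorbance after 24 h at 30C in galactose medium (starting OD 0.005). Controls CP55940 and DMSO.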
Abeta yeast res – qHTS for compounds that reverse cellular toxicity of Amyloid beta (A-beta) peptide in yeast: Primary Screen. 410,000 compounds, 0.063% hits. yeast expressing A-beta42, growth rescue, OD600, 48 h; response scale: 0% DMSO, 100% iron-clioquinol control. Potency, µM (series often up to 46.1 µM), hits mostly activators; note: nearly all actives have a fitted effect of over 55% in size
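Growth rescue measured by 600 nm absorbance after 48 h yeast culture at 30 C with compound. Values normalized between DMSO and an equimolar ferric chloride plus clioquinol control.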
A number is an active result; i = inactive; ? = inconclusive; nt = not tested or not shown; [ ] = remark or other dose. Calls come from the whole dose curve; as a rule, active = well fitted curve in the direction sought with a large enough effect; inconclusive = small, poorly fitted or top-dose-only effect, or another doubt; inactive = no such curve, though single readings can be large; an effect the other way counts as inactive or inconclusive.

SMILES	aSyn yeast inh	TDP-43 yeast inh	FUS yeast rescue	Abeta yeast res
Clc1ccc(-c2nc3ccc(Cl)cn3c2Cc2cccc(Cl)c2)cc1	i	25.1µM	?	i
COC(=O)[C@]12C[C@H](CC(=O)NCCC(C)C)C(=O)N(Cc3cccc4ccccc34)C1=C[C@H](C(C)(C)C)O[C@@H]2C	nt	nt	22µM	nt
COc1cc2c(NC3CCN(C)CC3)nc(N3CCCN(C)CC3)nc2cc1O	i	nt	nt	nt
C=CC[C@@H](CC(=O)N[C@H](CO)Cc1ccccc1)C(=O)N[C@H](COC(=O)[C@@H](CC=C)Cc1ccc(F)cc1)C(C)(C)C	i	i	15.8µM	i
Clc1ccc(CSc2nnc(-c3cccnc3)o2)cc1	i	11µM	i	i
O=C(COc1ccc(F)cc1)Nc1nc(-c2ccccn2)cs1	i	i	i	i
S=C(NCc1ccccc1)Nc1ccc2ccccc2c1	i	?	i	?
O=C(Nc1ccc(Oc2ccccc2)cc1)C1CCN(S(=O)(=O)c2ccccc2)CC1	nt	i	i	i
O=C(c1ccc2c(c1)N(Cc1ccc(Cl)cc1)C(=O)c1ccccc1S2=O)N1CCN(c2ccccc2F)CC1 (stereo not given)	nt	i	?	i
Cc1cc(C(=O)OCn2nnc3ccccc3c2=O)c(C)o1	i	14µM	i	?
COc1ccc(NC(=O)Cc2c(C(=O)O)[nH]c3ccccc23)cc1OC	nt	i	i	i
Cc1ccc2c(c1)N(Cc1ccccc1)C(=O)C(C)O2 (stereo not given)	i	?	i	i
CC(C)c1ccc2oc(-c3cccc(NC(=O)c4ccc5c(c4)OCCO5)c3)nc2c1	nt	i	i	i
Cc1ccc(S(=O)(=O)NC(=O)COc2ccccc2C)c(C)c1	i	18µM	nt	i
O=c1ccc(/C=C/c2ccccc2)nn1Cc1ccccc1	i	20µM	i	i
COc1ccc([C@H]2CC(=O)C=C(c3cc(Cl)ccc3C)C2)cc1	i	20µM	i	?
CCOC(=O)N1CCN(C(=O)c2nn(C)c3c2CSc2ccccc2-3)CC1	i	35µM	i	i
Cc1ccc([C@@H]2CC=C(C(=O)O)[C@H](c3ccc(F)cc3)N2S(=O)(=O)c2ccccc2C)cc1	i	28µM	i	i
CC(=O)Nc1ccc(C(=O)CCl)cc1	i	10µM	i	i
CN(C)CCOC1c2ccccc2CCc2ccc3ccccc3c21 (stereo not given)	?	15.8µM	i	i
COc1ccc(CNc2oc(COc3cccc(C)c3)nc2C#N)cc1	nt	22µM	i	i
N/C(=N\OC(=O)c1ccco1)c1cccc(Br)c1	i	11µM	i	i
O=c1c2ccccc2sn1-c1ccc(S(=O)(=O)N2CCOCC2)cc1	i	nt	nt	nt
COc1ccccc1-c1noc(-c2ccc(NCC3CCCO3)c([N+](=O)[O-])c2)n1 (stereo not given)	nt	i	i	i
O=C(c1cc2ccccc2o1)N1CCN(S(=O)(=O)c2c(F)cccc2F)CC1	i	14µM	i	i
SMILES	aSyn yeast inh	TDP-43 yeast inh	FUS yeast rescue	Abeta yeast res
COc1ccc(-c2cc(C(F)(F)F)nc(SCCC(=O)Nc3ccc(O)cc3)n2)cc1	i	i	i	i
COc1ccc([N+](=O)[O-])c(C=CC(=O)c2ccccn2)c1	20µM	2.8µM	i	i
Cc1ccccc1-c1cc(C(=O)Nc2sc(C)c(C)c2C(N)=O)c2ccccc2n1	i	22µM	i	i
COc1ccc(CC(=O)Nc2cccc(-c3nnc(-c4ccco4)o3)c2)cc1	i	i	i	i
O=C(Nc1c(Cl)cc([N+](=O)[O-])cc1Cl)c1cc(Cl)cc(Cl)c1O	i	nt	nt	nt
CCCCCC(=O)NC(=S)Nc1cccc(C(C)=O)c1	i	i[0.397 µM]	i	8.9µM
CCOC(=O)c1c(C)n(C)c2ccc(OCC(O)Cn3nc(C)c(Br)c3C)cc12 (stereo not given)	i	15.8µM	?	i
Cc1ccc(-c2nc(-c3cc4cc(Cl)ccc4oc3=O)sc2C)cc1	i	nt	nt	nt
O=C(COc1ccccc1)N(Cc1cccnc1)c1nc2ccc(Cl)cc2s1	nt	16µM	i	i
COc1ccc(/C(C)=N/NC(=S)NCCc2ccccc2)cc1	i	i[0.397 µM]	i	12.6µM
COc1ccc(Oc2c(OC)cc([N+](=O)[O-])c3ncccc23)cc1	i	35µM	i	i
Cc1ccccc1C(=O)c1c[nH]c(C(=O)N2CCN(c3ccccc3F)CC2)c1	i	25µM	i	i
C/C(=C\C(=S)Nc1ccccc1)Nc1cccc2ccccc12	i	11.2µM	nt	i
CCOC(=O)c1cccc(Nc2nc(-c3cccnc3)nc3ccccc23)c1	i	17.8µM	i	i
Cc1ccc2ccc(C(Nc3ccccc3)c3ccc(F)cc3)c(O)c2n1 (stereo not given)	i	3.2µM	i	?
C[C@H]1[C@H](NC(=O)c2ccc(C(C)(C)C)cc2)CC[C@@]23CCCN2C(=O)CCC[C@@H]13	nt	nt	i	nt
C=CCN1C(=O)[C@@H](CC(=O)NCc2ccc(OC)c(OC)c2)[C@]2(C(=O)OCC)CCCCC/C=C/12	nt	nt	i	nt
Cc1cccc(Sc2ccc([N+](=O)[O-])cn2)c1	i	11.2µM	i	i
CCC(=O)OC1(C)C(=O)C=C2C=C(C3CC3)OC=C2C1=O (stereo not given)	i	?	i	i
Cc1cc(C)c(C(N)=O)c(SCC(=O)c2cc(C)c(C)cc2C)n1	i	i	nt	i
CC(C)c1onc(C(=O)NCc2ccc(F)cc2)c1[N+](=O)[O-]	i	?	nt	i
O=C(CSc1ccc(Cl)cc1)N1N=CCC1c1ccccc1 (stereo not given)	i	13µM	i	i
COc1ccc(-c2nnc(-c3cccnc3)o2)cc1	i	22µM	i	i
CC(Cc1cccs1)NC(=S)Nc1ccc(F)cc1 (stereo not given)	i	i[0.397 µM]	i	13µM
O=C(NCCCc1nc2ccccc2n1CCCOc1ccccc1)C1CCCCC1	i	nt	nt	nt
SMILES	aSyn yeast inh	TDP-43 yeast inh	FUS yeast rescue	Abeta yeast res
CC(=O)c1sc(N/N=C\c2ccc(Br)cc2)nc1C	i	i	i	i
COc1cccc(C(=O)Nc2cccc(NC(=O)c3ccc(Cl)cc3Cl)c2)c1	nt	11.2µM	i	i
COC(=O)[C@]12C[C@H](CC(=O)N3CCC(c4ccccc4)CC3)C(=O)N(Cc3cccc4ccccc34)C1=C[C@H](C(C)(C)C)O[C@@H]2C	nt	nt	i	nt
COc1ccc(S(=O)(=O)N2CCC(C(N)=O)CC2)c2ccccc12	i	i	i	i[9.22 µM]
COc1ccc(NC(=O)c2noc(C(C)C)c2[N+](=O)[O-])cc1	i	i[0.397 µM]	i	i
Cc1cccc(-c2nc(CCNC(=O)c3ccccc3Br)cs2)c1	nt	12.6µM	i	i
Cc1ccc(C(=O)O)cc1Nc1nc2ccccc2n2nnnc12	nt	i	i	i
CCCN1CNc2c(c(=O)[nH]c(=S)n2CCc2cccc(OC)c2)C1	i	nt	nt	nt
O=C(Cc1ccc(OCCCc2ccccc2)cc1)NO	i	nt	nt	nt
CCC(C)Sc1ccc([C@@H]2[C@@H]3C(=O)N(C)C(=O)[C@@H]3[C@]3(C(=O)OC)CCCCN23)cc1OC (stereo not given in full)	i	?	i	i
Cc1cc(C)n(-c2nc3ccccc3c(=O)n2OCc2ccc(Cl)cc2)n1	i	11µM	i	i
COc1ccccc1CNC(=O)CCn1c(=O)c2ccccc2n(CC(=O)Nc2cc(Cl)ccc2C)c1=O	nt	i	i	i
CCNc1nc(N)c(C(=O)c2ccc(Cl)s2)s1	i	12.6µM	i	i
